Measurements from PubChem BioAssay (Tox21).
Inconclusive results are not listed. Calls of active or inactive are those of the source. Unless noted, the call rests on the fitted dose curve; in most records, active means well fitted curve in the direction sought with a large enough effect in the repeat runs; inconclusive means weak or mixed curves; inactive means no such curve, though single readings can be large; an effect the other way counts as inactive or inconclusive.

Columns and labels:
[1] = qHTS assay to identify small molecule agonists of the vitamin D receptor (VDR) signaling pathway - cell viability counter screen (AID 743224); further: series mostly up to about 63 µM; nearly all actives have a fitted effect of over 50% in size
Procedure, shortened: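 Here cell health was gauged by luminescent ATP detection (CellTiter-Glo, 30 min RT) in VDR-bla cells that had been incubated with test compounds for 16 h at 37C and 5% CO2.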

[2] = qHTS assay to identify small molecule agonists of the NFkB signaling pathway (AID 1159509; active means well fitted curve in the direction sought with a large enough effect in the signal ratio in the repeat runs, not every such curve was filed as active; the % refers to the signal ratio; further: series mostly up to about 61 µM)
Procedure, shortened: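 ME-180 NFkB-bla, 2,000 cells/well, overnight plating; cpd pinned in DMSO, 5 h 37 C; B/G FRET substrate 1.5 h RT; ex 405, em 460/530 nm.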

[3] = qHTS assay to identify small molecule agonists of the NFkB signaling pathway - cell viability counter screen (AID 1159515; calls by dose curve; further: series mostly up to about 61 µM; nearly all actives have a fitted effect of over 55% in size)
Procedure, shortened: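 5 hr compound treatment of NFkB-bla ME-180 cells (2,000/well, seeded overnight beforehand), followed by reporter substrate for 1.5 hr. CellTiter-Glo added afterward; luminescence after 30 min RT.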

[4] = qHTS assay to identify small molecule agonists of the endoplasmic reticulum stress response signaling pathway (AID 1159516; active means well fitted activation curve with a large enough effect in the signal ratio in the repeat runs, not every such curve was filed as active; the % refers to the signal ratio)
Procedure, shortened: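 Reporter HeLa cells (ESRE-beta-lactamase) underwent 5 hr compound incubation at 37 C and 5% CO2 in quantitative HTS format. Detection followed 2 hr of FRET substrate loading at room temperature.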

[5] = qHTS assay to identify small molecule agonists of the endoplasmic reticulum stress response signaling pathway - cell viability counter screen (AID 1159517; calls by dose curve;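 further: HeLa cells carrying an ER stress response element beta-lactamase reporter; series mostly up to about 61 µM; nearly all actives have a fitted effect of over 50% in size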)
Procedure, shortened: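 ESRE-bla HeLa cells, 1,500 per well, seeded overnight then treated with compounds for 5 hr at 37 C. After the beta-lactamase read, viability in the same wells is measured by CellTiter-Glo luminescence after 30 min at room temperature.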

[6] = qHTS assay to identify small molecule antagonists of the retinoid-related orphan receptor gamma (ROR-gamma) signaling pathway - cell viability counter screen (AID 1159520); further: nearly all actives have a fitted effect of over 50% in size
Procedure, shortened: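 Tet-on ROR gamma CHO cells were given compounds for 2 hr, then doxycycline hyclate at 1 uM final, and incubated 16 hr at 37 C. Viability was measured as ATP content by CellTiter-Glo luminescence.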

[7] = molecular target: Nuclear receptor ROR-gamma (Homo sapiens) (UniProt P51449); assay: qHTS assay to identify small molecule antagonists of the retinoid-related orphan receptor gamma (ROR-gamma) signaling pathway (AID 1159521;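 further: CHO cells with doxycycline inducible ROR-gamma driving an RORE luciferase reporter; top concentration of the series differs between compounds; nearly all actives have a fitted effect of over 50% in size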)
Procedure, shortened: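 Cells were plated, rested 4 h at 37 C, exposed to compounds for 2 h, then given 1 uM final doxycycline hyclate to induce RORγ expression. After 16 h, ONE-Glo luminescence from the ROR response element reporter was measured.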

[8] = qHTS assay to identify small molecule agonists of the AP-1 signaling pathway (AID 1159526; calls by dose curve)
[9] = qHTS assay to identify small molecule antagonists of the vitamin D receptor (VDR) signaling pathway - cell viability counter screen (AID 743225); further: nearly all actives have a fitted effect of over 50% in size
Procedure, shortened: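 HEK293T VDR-bla; cpd + 1a,25-(OH)2D3 3 nM final, 16 h 37C/5% CO2; B/G FRET substrate 2 h RT; then CellTiter-Glo 30 min RT, luminescence.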

[10] = qHTS assay to identify small molecule agonists of the AP-1 signaling pathway - cell viability counter screen (AID 1159525; calls by dose curve; further: nearly all actives have a fitted effect of over 55% in size)
Procedure, shortened: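 AP-1-bla ME-180 cells in Opti-MEM with 0.5% dialyzed FBS, compound exposure 5 h at 37 C in 15-point titration. Viability read in the same wells as ATP content by CellTiter-Glo luminescence, normalised to tetra-n-octylammonium bromide and DMSO controls.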

Measured: Potency

CC(O)CN(CCCN(C)C)CCCN(C)C (stereo not drawn)
not listed: [9] | [10]
inactive: all other assays above

CCOC(=O)Cn1c(=O)sc2cccc(Cl)c21
inactive: all assays above

CSc1ccc(C=O)cc1
not listed: [1]
inactive: all other assays above

CC1(C)SC(C)(C)SC(C)(C)S1
not listed: [9] | [10]
inactive: all other assays above

CC1CCN(CCCC(=O)c2ccc(F)cc2)CC1
not listed: [1] | [4] | [9]
inactive: all other assays above

Cn1cnc2c(=O)[nH]c(N)nc21
not listed: [5]
inactive: all other assays above

CC(C)c1ccc2oc3nc(N)c(C(=O)O)cc3c(=O)c2c1
not listed: [5]
inactive: all other assays above

C=CCOc1nc(OCC=C)nc(OCC=C)n1
not listed: [5] | [9] | [10]
inactive: all other assays above

CCN1CCCC(OC(=O)C(c2ccccc2)c2ccccc2)C1 (stereo not drawn)
not listed: [5]
inactive: all other assays above

CC(C)(C)C(=O)/C=C/c1ccc(Cl)cc1
not listed: [4] | [9]
inactive: all other assays above

CCCCCCCCN(C)CCCCCCCC
not listed: [5]
inactive: all other assays above

COC(=O)CCCCCCCCC(=O)OC
not listed: [5]
inactive: all other assays above

C=CCOCC(O)CS(=O)(=O)O (stereo not drawn)
not listed: [5]
inactive: all other assays above

O=Cc1ccccc1[N+](=O)[O-]
not listed: [5]
inactive: all other assays above

c1ccc(CCCc2ccccn2)cc1
not listed: [5]
inactive: all other assays above

CCCc1ccc(N)cc1
not listed: [5] | [10]
inactive: all other assays above

CCc1cc(S(=O)(=O)O)c2cc(C(C)C)cccc1-2
not listed: [5] | [9]
inactive: all other assays above

CC(C)(O)C(=O)c1ccc(OCCO)cc1
not listed: [5] | [10]
inactive: all other assays above

CC(=O)CCc1ccc(O)cc1
not listed: [5] | [9] | [10]
inactive: all other assays above

C[C@H](O)C(=O)Nc1c(I)c(C(=O)NC(CO)CO)c(I)c(C(=O)NC(CO)CO)c1I
not listed: [5] | [10]
inactive: all other assays above

C(=C(c1ccccc1)c1ccccc1)c1ccccc1
not listed: [1] | [5] | [10]
inactive: all other assays above

CC(CCO)CCCC(C)(C)O (stereo not drawn)
not listed: [5] | [10]
inactive: all other assays above

O=S(=O)(c1cccc2cnccc12)N1CCCNCC1
not listed: [5]
inactive: all other assays above

COc1ccc2cc(C=O)ccc2c1
not listed: [5]
inactive: all other assays above

CCCCCN(CCCCC)C(=O)C(CCC(=O)O)NC(=O)c1ccc(Cl)c(Cl)c1 (stereo not drawn)
not listed: [5]
inactive: all other assays above

CC(=O)OC(C)(C)C
not listed: [5]
inactive: all other assays above

C/C=C1\C(=O)C[C@H]2[C@@H]3CCC4=CC(=O)CC[C@]4(C)[C@H]3CC[C@]12C
not listed: [5]
inactive: all other assays above
